# Data published in PubChem BioAssay (NCI).
# Several values for one entry are separate records, joined by “and”; a condition that tells them apart may be missing. Equal values may be shown once. The panel holds about 83,000 compounds, 20% with a hit somewhere; the sample as a whole holds those more often.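 Growth was measured after 48 h exposure to one concentration of compound in 96-well plates. Values under 10 count as active.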 Activity calls are given as the source filed them.
# System: SK-MEL-2 melanoma
# Experiment: NCI-60 one-dose screen, 48 h (100 = growth as untreated, 0 = no growth, -100 = all killed)
# Conditions: 0.005 µM
# Description: Growth inhibition of the SK-MEL-2 human tumor cell line is measured as a screen for anti-cancer activity. Cells are grown in 96 well plates and exposed to the test compound for 48 hours. Compounds are tested at a single concentration, which is 10^-5 M for most compounds. The reported endpoint is percent growth (GI% or GIPRCNT), where numbers from 0 - 100% represent growth inhibition, and numbers from -100% - 0 represent cell death. For example, a value of 40 represents 60% growth inhibition. A value of 0 means no net growth occurred over the course of the experiment. A value of -40 indicates 40% of cells at the beginning of the experiment died by the end of the experiment. A value of -100 means all cells are dead at the end of the experiment.
# NCI-60 Human Tumor Cell Lines Screen was performed using the standard one-dose NCI protocol, which is described in more detail at https://dtp.cancer.gov/discovery_development/nci-60/default.htm.
# Compounds with GIPRCNT values below 10 were considered active. Activity score was based on GIPRCNT using the following formula: […]
# Score is 0 for GIPRCNT values of 100 or above, 50 for GIPRCNT values of 0, and 100 for GIPRCNT values of -100.
row,SMILES,growth
1,CN(C)CCNc1ncc(F)c(-c2cnc3cc(-c4cnn(C)c4)ccn23)n1,109% (inactive)

# Same assay, conditions: 10 µM
row,SMILES,growth
1,CC(=O)/C=C/c1ccc(N(C)Cc2ccc(C(C)(C)C)cc2)cc1,99.7% (inactive)
2,COc1ccc(C(=O)/C=C/c2ccc(OCc3ccc(Cl)cc3)cc2)cc1OC,98.3% (inactive)

# Same assay, conditions: 10 µM unless noted
row,SMILES,growth
1,Nc1nc(CSc2n[nH]c(N)n2)nc(Nc2ccccc2)n1,106% (inactive)
2,COc1c(NC=O)c2c(c([N+](=O)[O-])c1OC)C(=O)OC2,107% (inactive) and 120% (inactive)
3,CCCCC1=C(Br)C(=O)c2nc(C)ccc2C1=O,109% (inactive)
4,N#C/C(=C\c1ccccc1Cl)c1cc2ccccc2[nH]1,114% (inactive)
5,COC1=CC(=O)C(OC)=C(O)C1=O,105% (inactive)
6,COc1ccc(CCNC(=O)COc2cc3c(Nc4ccc(F)c(Cl)c4)ncnc3cc2OC)cc1OC,86.9% (inactive)
7,O=C1c2cccc3cccc(c23)C(=O)N1N1C(=O)c2cccc3c(N4CCNCC4)ccc(c23)C1=O,101% (inactive)
8,Cc1nc(-n2[nH]c(=O)ccc2=O)sc1N=Nc1ccccc1,108% (inactive)
9,CSc1nnc(-c2cc3c([nH]c4ccccc43)c(-c3cccc(O)c3)n2)n1-c1ccc(C)cc1,-13.6% (active)
10,Cc1ccc(S(=O)(=O)Nc2cc(Sc3ccccc3)c(O)c3ccccc23)cc1,81.8% (inactive)
11,CC(=O)N1N=C(c2ccc(F)cc2)CC1c1sc(N(C)Cc2ccccc2)nc1Cl (stereo not given),96.1% (inactive)
12,CCOC(=O)c1c(-c2ccc(OC)cc2)c(C#N)c2c(C#N)c(N)nn2c1N,3.6% (active)
13,O=C1C(c2c[nH]c3ccccc23)=C(c2coc3cc(Br)ccc23)C(=O)N1O,97.4% (inactive)
14,COc1ccc(Cl)cc1Nc1nc(C(F)(F)F)ccc1C(=O)N/N=C/c1ccc(N(C)C)cc1,82.5% (inactive)
15,O=C(NCc1ccc(Cn2c(=O)sn(-c3ccc(Cl)cc3)c2=O)cc1)OCc1ccc2c(Cl)cc(Cl)c(O)c2n1,74.3% (inactive)
16,Nc1c(C(=O)Nc2ccncc2)sc2nc3c(cc12)CCCCCCCC3,-86.7% (active)
17,CCN(CC)CCOc1ccc(/C(=C(\Cl)c2ccccc2)c2ccccc2)cc1,7.89% (active)

row,SMILES,growth
1,O=C1/C(=C/c2cn(-c3ccccc3)nc2-c2ccccc2)SC(=S)N1c1ccc(Cl)cc1,97.4% (inactive)
2,CCNC(=O)Oc1ccc(/C(=C(/C)Cc2ccc(OC)cc2)c2ccc(OCCN(CC)CC)cc2)cc1,86.5% (inactive)
3,OCc1cc(CN2CCCCC2)c(O)c2ncccc12,81.3% (inactive)
4,O=C(/C=C/c1cccs1)Nc1ncc(Cc2ccc(Cl)c(Cl)c2)s1,77.1% (inactive)
5,Clc1nccc2c(-c3csc(-c4c[nH]c5ccc(Br)cc45)n3)c[nH]c12,48.7% (inactive)
6,CCC(=O)Oc1cc(Cl)c(Cl)cc1Cl,103% (inactive)
7,Clc1ccc2c(c1)N(c1ncnc3ccc(-c4cnc5[nH]ccc5c4)cc13)CC2,28.3% (inactive)
8,O=C(Nc1ncc(Cc2cccc(C(F)(F)F)c2)s1)c1ccc(-n2cnnn2)cc1,89.4% (inactive)
9,COc1c(F)cc(-n2c(C(=O)N3CC(F)C3)cc3cccnc32)cc1F,108% (inactive)
10,O=S(=O)(O)c1ccc(N=Nc2ccc(N=Nc3cccc4ccccc34)c(S(=O)(=O)O)c2)cc1,99.8% (inactive)
11,Cc1ccc(Nc2nc(-c3cc(O)c(C)c(C)c3O)cs2)cc1,105% (inactive)
12,CN1C(=O)/C(=C/c2ccc(C(=O)Nc3ncc(Cc4ccccc4Cl)s3)cc2)SC1=S,101% (inactive)
13,Nc1nc(N)c2c(n1)NC(c1cccc(Nc3ccnc4cc(C(F)(F)F)ccc34)c1)CC(c1ccc(F)cc1)=N2 (stereo not given),37.3% (inactive)
14,Cc1ccc(Cc2cnc(NC(=O)c3cc(C)oc3C)s2)cc1,85.6% (inactive)
15,Nc1ccc(-c2ccc(N)c(Br)c2)cc1Br,44% (inactive)
16,O=C(O)c1ccccc1Cc1ccc(F)c2ccccc12,101% (inactive) and 119% (inactive)
17,CCCCCCCCCCCCCCCC(=O)O[C@@H]1[C@@H](O)[C@@H](O)C([C@H](NC(=O)[C@@H]2C[C@@H](CCC)CN2C)[C@H](C)Cl)O[C@@H]1SC (stereo not given in full),112% (inactive)

# Same assay, conditions: 30 µM
row,SMILES,growth
1,CN(C)CCNc1ncc(F)c(-c2cnc3cc(-c4cnn(C)c4)ccn23)n1,64.6% (inactive)

# Same assay, conditions: 100 µM
row,SMILES,growth
1,CC(=O)/C=C/c1ccc(N(C)Cc2ccc(C(C)(C)C)cc2)cc1,-69.2% (active)
2,COc1ccc(C(=O)/C=C/c2ccc(OCc3ccc(Cl)cc3)cc2)cc1OC,48.5% (inactive)
